# Sampled rows, rich in hits. Any-hit rate of the full collection: about 4%.
# TRPM1 prom inh – reduces MITF-dependent TRPM1 promoter luciferase signal. SK-MEL-5 TRPM1 promoter luciferase, 24 h. inhibition, % at 12.5 µM. 330,000 compounds, 0.83% hits. AID 488899;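 active = mean inhibition across replicates of 60% or more, whatever share of single replicates reaches that level; inconclusive = some that reach 60%, reason not given; inactive = mean inhibition across replicates below 60%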
# MITF TRPM1 HTS – MITF TRPM1 promoter activation in melanoma cells; SK-MEL-5 TRPM1-promoter luciferase, 24 h; % of positive control, neutral wells = 0; activation, % at 12.5 µM; 300,000 compounds, 0.75% hits; AID 588334;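 active = mean activation of at least 80% with every replicate also reaching 80%; inconclusive = mean reaches 80% but some replicate falls short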;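 also: 0% = neutral control wells and 100% = parthenolide positive control wells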
# esBAF inh – inhibitors of esBAF chromatin remodeling in mouse ES cells. Bmi1-luciferase knock-in reporter, 24 h; 100% = twice the neutral-well signal. reporter increase, % at 12.5 µM. 350,000 compounds, 2% hits; in the data active = activation above about 40%; inconclusive = no clear call, values can overlap the other calls;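 also: 0% = median of the plate's neutral control wells and 100% = double that signal; a rise in the Bmi1 reporter signal indicates esBAF inhibition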
# Wnt act – activates Wnt/beta-catenin signaling in a reporter cell assay | activator, plate reader | activation, % at 9.35 µM | 300,000 compounds, 1.2% hits; in the data active = activation above about 30%, passing the limit was not always enough; inconclusive = no clear call, values can overlap the other calls;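 also: 0% = neutral control wells and 100% = positive control wells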
# PAX8 inh HTS – lowers PAX8-driven luciferase in RMG-I cells; inhibition, % at 12.6 µM; 360,000 compounds, 1.2% hits; RMG-I TPO-luciferase reporter, SteadyGlo, 24 h;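 active = mean replicate inhibition at least 60% with every replicate also reaching 60%; inconclusive = only one of the two criteria is met; inactive = mean below 60% and not all replicates reaching 60%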;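 also: luciferase light reporting Pax8 driven TPO promoter activity; plate controls were median of neutral control wells for no effect and mitoxantrone controls for full effect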
# EWS-Fli block – EWS/Fli transcriptional activity inhibition; AID 651661; inhibition, % at 12.6 µM; 350,000 compounds, 0.67% hits; A673 NR0B1-luciferase reporter, viability-normalised;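 active = mean inhibition of at least 50% after viability correction, with every replicate also passing that limit; inconclusive = mean reaches 50% but only one of two replicates passes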;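 also: firefly luciferase signal divided by Alamar Blue viability fluorescence both relative to DMSO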
# * = called active by the depositor; ? = inconclusive; nt = no result given; ! = a repeat was not active.
SMILES,TRPM1 prom inh,MITF TRPM1 HTS,esBAF inh,Wnt act,PAX8 inh HTS,EWS-Fli block
Cc1ccc(S(=O)(=O)N(C)C)cc1NC(=O)CCc1ccccc1,-16.1,-2.5,nt,48.2*,-24.5,4.1
C/C(=N/NC(=O)c1ccc2c(c1)OCO2)c1cccc([N+](=O)[O-])c1,-126.4,126.3*,31.4,-1.8,-140.1,-123.0
Cc1ccc2c(c1)C1(C(=O)N2)N2CCCC2C(C(=O)c2ccc3ccccc3c2)C12C(=O)Nc1ccccc12 (stereo not drawn),-15.1,16.1,50.3*!,21.5,15.2,-17.8
CC(C)c1onc(C(=O)N2CCN(C(c3ccccc3)c3ccccc3)CC2)c1[N+](=O)[O-],0.1,-1.1,5.9,-1.7,83.8*,64.3*
Cc1scc(C(=O)N/N=C/c2ccc(Cl)s2)c1C,-45.3,44.5,nt,58.1*,-75.7,-106.9
CCCCc1c(-c2ccccc2OC)ncn1Cc1ccc(C)cc1,nt,nt,nt,-15.9,61.3*,35.1
CN(C)c1ccnc(N(Cc2ccccc2)Cc2ccccc2)c1C#N,-43.4,46.9,74.5*,nt,nt,nt
O=C(NC1CCCC1)[C@H]1[C@H](CO)[C@H]2Cn3c(ccc(-c4ccccc4)c3=O)[C@@H]1N2CC1CC1,nt,nt,nt,nt,nt,12.3
COc1cccc(-c2ccc3c(c2)[C@@H]2[C@@H](CCN2C(=O)NC2CCCC2)[C@H](CO)N3C)c1,nt,nt,0.2,nt,?,4.0
CN1[C@@H]2Cn3c(ccc(-c4cccnc4)c3=O)[C@H]1[C@@H](C(=O)N1CCC(Cc3ccccc3)CC1)[C@@H]2CO,nt,nt,-0.9,nt,-8.6,2.1
COC(=O)CNC(=O)c1ccccc1,-6.4,7.5,-0.7,-0.7,nt,0.4
COc1ccccc1C#Cc1ccc2c(c1)O[C@@H](CN(C)Cc1cccnc1)[C@@H](C)CN([C@@H](C)CO)S2(=O)=O,nt,nt,1.9,nt,23.9,16.7
CC(=O)c1sc(NC(=O)c2ccccc2C)nc1C,-65.1,66.9,76.2*,9.0,-66.2,-64.8
CN(CC(=O)Nc1cccc(F)c1)C(=O)CCNC(=O)c1ccc(Br)cc1,-11.1,12.6,23.4,5.4,-10.6,nt
Cc1ccsc1/C=C(\CC(=O)O)c1nc2ccccc2o1,9.0,-4.2,24.0,3.4,-108.4,-14.9
COc1ccc(/C=C2\N=C(c3ccc(C)cc3)OC2=O)cc1,1.7,-10.7,5.4,0.4,-2.0,3.3
C[C@H]1CN([C@@H](C)CO)C(=O)c2cc(NC(=O)Cn3cnnn3)ccc2O[C@@H]1CN(C)S(=O)(=O)c1ccc(Cl)cc1,nt,nt,-1.5,nt,nt,-0.2
Brc1ccc(N=C/C=C/C=C/Nc2ccc(Br)cc2)cc1,17.2,-15.5,68.2*,12.5,nt,nt
CCCNC(=O)N1CC2(CN(C(=O)c3cccc(F)c3)C2)c2c([nH]c3cc(OC)ccc23)[C@@H]1CO,nt,nt,nt,nt,nt,2.9
COc1cccc(NC(=O)C[C@@H]2CC[C@@H]3[C@@H](COc4ccc(NC(=O)C5CCCCC5)cc4C(=O)N3C)O2)c1,nt,nt,7.6,nt,-1.9,-6.3
CN(C(=O)COc1ccc(Cl)cc1Br)C1CCCCC1,-14.5,6.4,47.5*,9.2,-137.8,nt
CNC[C@H]1OCCCC[C@@H](C)Oc2ccc(NS(=O)(=O)c3ccc(Cl)cc3)cc2C(=O)N([C@@H](C)CO)C[C@H]1C,nt,nt,-8.9,nt,-12.1,-15.6
COc1ccc(NC(=O)CSCc2ccccc2C)cc1,-19.2,20.9,66.7*,nt,-45.2,nt
COc1ccc(NC(=O)N[C@@H]2CC[C@H](CCNC(=O)Cc3ccncc3)O[C@H]2CO)cc1,nt,nt,-0.4,nt,-3.4,-6.3
Cc1ccc(NC2=C/C(=N/S(=O)(=O)c3cccs3)c3ccccc3C2=O)cc1C,-22.4,22.3,nt,-14.1,9.9,-1.1
SMILES,TRPM1 prom inh,MITF TRPM1 HTS,esBAF inh,Wnt act,PAX8 inh HTS,EWS-Fli block
O=C(Nc1cccc([N+](=O)[O-])c1)c1ccncc1,20.2,-19.0,nt,nt,-11.5,nt
Cc1ccc(N=Nc2ccc(O)c3ncccc23)cc1,86.7*,-85.7,nt,-7.3,8.5,41.3
O=C(C[C@H]1C[C@@H]2c3cc(NC(=O)C4CCOCC4)ccc3O[C@@H]2[C@@H](CO)O1)NCc1ccc(Oc2ccccc2)cc1,nt,nt,1.2,nt,77.9*,17.8
O=C(O)c1cccc(N/N=C/c2sc(N3CCOCC3)nc2-c2ccccc2)c1,-35.2,38.9,48.4*,nt,nt,nt
COc1ccc(NC(=O)c2cc(-c3ccccc3Cl)no2)cc1,-20.9,23.7,nt,nt,nt,nt
COc1ccc(-c2ccc([C@H]3[C@@H](CO)N(C(=O)C4CCC4)[C@H]3C#N)cc2)cc1,nt,nt,-2.8,nt,-23.5,-13.4
CN(C)CCCNc1nc2cc(-c3ccc4c(ccn4C)c3)sc2c(=O)n1C,nt,nt,67.2*,1.5,-27.3,-70.1
Cc1onc(C(=O)N2CCN(Cc3ccccc3)CC2)c1[N+](=O)[O-],7.0,-4.9,1.1,2.3,1.1,-1.1
CCOc1cccc(C(=O)NC(=S)Nc2cccc(C)c2)c1,-28.9,31.3,42.4*,21.8,-93.2,-3.4
CCOc1cc(/C=N/Nc2cccc(C(=O)O)c2)ccc1OC(=O)c1ccccc1,91.4*,-90.6,-68.9,-13.5,66.9*,-48.0
Cc1ccc(NC(=O)ON=C2CCCC2)cc1,-92.5,96.5*,nt,18.9,54.0,-63.8
COc1ccccc1NC(=O)COc1ccc(CO)cc1Cl,-59.6,nt,51.3*,-2.6,nt,nt
COc1ccc(NC(=O)N(C)C[C@H]2Oc3ccc(NC(=O)CCCN(C)C)cc3C(=O)N([C@H](C)CO)C[C@H]2C)cc1,nt,nt,3.3,nt,-4.0,-3.4
CC(=O)N1CC2(C1)[C@@H](c1ccccc1)[C@@H](CO)N2Cc1cc(F)ccc1F,nt,nt,nt,nt,-13.1,3.7
COc1ccc(-c2cc3cc(-c4cc(OC)c(OC)c(OC)c4)ccc3o2)cc1,-8.3,13.8,9.0,-2.2,-14.3,-17.7
O=[N+]([O-])c1cccc(N/N=C/c2cc([N+](=O)[O-])ccc2O)c1,-17.3,22.6,nt,4.2,-50.9,-46.1
Cc1cccc(NC(=O)Cc2noc3ccccc23)c1,-47.8,nt,60.0*,nt,nt,nt
CS(=O)(=O)N1CCN(c2ccc(NC(=O)c3cc4ccccc4o3)cc2)CC1,-33.0,nt,37.1,-0.5,-32.3,-50.7
CC#CC(=O)N1CCCC(Cc2cccc(OC)c2)(C(=O)OCC)C1 (stereo not drawn),-50.6,50.9,58.8*,27.1,-44.3,-89.0
CC(C)N1CC(COc2ccc(Br)cc2)OC1=O (stereo not drawn),-14.7,19.8,6.5,-1.2,-3.8,-7.7
CC(=O)N1[C@@H]2c3ccc(/C=C/c4ccccc4)c(=O)n3C[C@@H]2[C@@H](CO)[C@@H]1C(=O)Nc1nccs1,nt,nt,0.9,nt,16.2,-0.3
O=C(Nc1cccnc1)c1cc(-c2ccc3c(c2)OCO3)on1,-23.0,21.9,68.7*,nt,nt,nt
CO[C@H]1CN(C)C(=O)c2ccc(NC(=O)c3cnccn3)cc2OC[C@H](C)N(CC2CC2)C[C@H]1C,nt,nt,nt,nt,nt,-0.9
C[C@H]1CN([C@@H](C)CO)C(=O)Cc2cc(NS(=O)(=O)c3cccs3)ccc2O[C@@H]1CN(C)Cc1ccc(C(F)(F)F)cc1,nt,nt,-3.4,nt,17.3,-12.8
C[C@@H]1CCCCO[C@H](CN(C)Cc2ccccc2)[C@@H](C)CN([C@@H](C)CO)C(=O)c2cc(NC(=O)NC3CCCCC3)ccc2O1,nt,nt,2.0,nt,-5.4,5.5
COc1ccc(O)c(/C=N/NC(=O)c2ccc(N3CCCC3=O)cc2)c1,6.3,-6.0,6.9,-1.8,105.6*,-1.2
